Bioassay records: PubChem BioAssay, National Center for Advancing Translational Sciences (NCATS)
In the library only some 7.2% were active in any assay of this set; here they are far more common.
LASV entry inh = inhibitors of Lassa virus binding or cell entry; Lassa virus pseudotype entry inhibition, cell reporter; Potency, µM (doses to about 37.9 µM), actives largely listed as inhibitors; 300,000 tested, 1.2% active; calls by dose curve; tested in HEK293 cells; further: nearly all actives have a fitted effect of over 50% in size
RE007 growth inh = less growth of the S. pombe RE007 Vpr strain; 360,000 tested, 0.21% active; AID 651644; Potency, µM (doses to about 92.2 µM), most hits filed as inhibitors; S. pombe RE007 Vpr strain, BacTiter-Glo ATP luminescence, 24 h; active means well fitted falling curve with a large enough effect; inconclusive means small, poorly fitted or top-dose-only effect; inactive means no such curve, though single readings can be large or run the other way; further: nearly all actives have a fitted effect of over 50% in size
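Fission yeast RE007 carrying one integrated HIV-1 vpr copy, seeded at OD 0.01 in PMG+AL medium with 23 nL pinned compound. Grown 24 h at 30 degrees; viability read by BacTiter-Glo luminescence after 5 min.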
Sm TGR inh = S. mansoni TGR enzyme inhibition; 360,000 tested, 3% active; purified TGR, DTNB reduction, TNB absorbance 405 nm; Potency, µM (titrated, usually from 114 µM), hits mostly inhibitors; AID 485364; further: nearly all actives have a fitted effect of over 60% in size
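Kinetic colorimetric format: TGR-catalysed, NADPH-driven DTNB reduction monitored via TNB absorbance. Enzyme dispensed at 20 nM; compound exposure 15 min at room temperature before reaction start.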
MARV entry inh = inhibitors of Marburg virus binding or cell entry; Marburg virus pseudotyped entry inhibition, cell reporter; Potency, µM (titrated, usually from 37.8 µM), actives largely listed as inhibitors; 300,000 tested, 1.8% active; AID 540276; calls by dose curve; tested in HEK293 cells
FMDV inh = foot and mouth disease virus antiviral activity | FMDV antiviral cell-based qHTS | Potency, µM (top dose mostly 57.9 µM), hits mostly inhibitors | 410,000 tested, 1.2% active | AID 1159524; calls by dose curve; tested in HEK293T cells; further: read-out not given here; nearly all actives have a fitted effect of over 45% in size
HCV inh = blocks hepatitis C virus. Huh7.5.1 HCVcc-Cre infection, luciferase reporter, 44 h. Potency, µM (top dose mostly 41.8 µM), hits mostly inhibitors. 340,000 tested, 3.4% active. AID 651820
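1,000 cells/well; 4 h culture; + compound; + HCVcc-Cre (~0.5 moi); 44 h; luciferase substrate, RT 15 min; read 15 sec.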
Each line names hits and unclear results; the compound was inactive in the other large screens; ! = a repeat was not active. Unless noted, the call rests on the fitted dose curve; in most records, active means well fitted curve in the direction sought with a large enough effect; inconclusive means small, poorly fitted or top-dose-only effect, or another doubt; inactive means no such curve, though single readings can be large; an effect the other way counts as inactive or inconclusive.

CCOC(=O)CSc1nc2sc3c(c2c(=O)n1-c1ccc(OC)cc1)CC(C(C)C)OC3 (configuration not stated)	none (no result: RE007 growth inh, HCV inh)
CS(=O)(=O)c1ccc(C(=O)OCc2nnc(-c3ccccc3)o2)cc1[N+](=O)[O-]	LASV entry inh inconclusive, Sm TGR inh 1.4µM, MARV entry inh 3.2µM, HCV inh inconclusive
COC(=O)c1ccccc1NC(=O)Cn1c(=O)n(Cc2ccc(C(=O)NCc3ccc4c(c3)OCO4)cc2)c(=O)c2ccccc21	LASV entry inh inconclusive (no result: RE007 growth inh, HCV inh)
Cc1ccccc1NC(=O)Cc1nc(COC(=O)c2ccc(S(C)(=O)=O)c([N+](=O)[O-])c2)cs1	Sm TGR inh 2.8µM, FMDV inh inconclusive, HCV inh 10µM (no result: LASV entry inh, MARV entry inh)
COc1ccc2c(c1)c1c(c(=O)n(-c3ccc(F)c(Cl)c3)c(=O)n1Cc1cccc(C)c1)n2C	none (no result: RE007 growth inh, MARV entry inh, HCV inh)
COCCCNC(=O)CCC(=O)Nc1ccc2nc(N3CCOCC3)cc(C)c2c1	none
N#C/C(=N/Nc1ccc([N+](=O)[O-])cc1)C(=N)N1CCCCC1	LASV entry inh inconclusive
Cc1ccc(C)c(NC(=O)C(=O)NCC(c2cccnc2)N2CCN(c3ccc(F)cc3)CC2)c1 (configuration not stated)	FMDV inh inconclusive (no result: RE007 growth inh, MARV entry inh, HCV inh)
Cn1c(=N)n(CC(O)c2cccc3ccccc23)c2ccccc21 (configuration not stated)	LASV entry inh inconclusive, MARV entry inh inconclusive, HCV inh 11.2µM
Cc1cc(C)cc(NC(=O)Cn2c(=O)n(-c3cc(C)cc(C)c3)c(=O)c3oc4ccccc4c32)c1	none (no result: RE007 growth inh, MARV entry inh, HCV inh)
CCCCN1C(=O)C(CC(=O)NC2CCCC2)CC(C(=O)N2CCOCC2)=C1C (configuration not stated)	FMDV inh 39.8µM (no result: LASV entry inh, Sm TGR inh, MARV entry inh, HCV inh)
CCc1c(C)c2cc3c(c(C)c2oc1=O)OCN(CCc1ccccc1F)C3	LASV entry inh inconclusive, Sm TGR inh inconclusive (no result: RE007 growth inh, HCV inh)
CCOC(=O)c1c(C)[nH]c(C(=O)OCC(=O)NCc2ccc(OC)c(OC)c2)c1C	FMDV inh inconclusive, HCV inh 10µM
CCn1c(=O)c(C(=O)Nc2ccc(C)cc2C)c(O)c2ccccc21	Sm TGR inh inconclusive, HCV inh 10µM
CN(Cc1ccon1)C(=O)CC1C(=O)NCCN1Cc1ccc(Cl)c(F)c1 (configuration not stated)	Sm TGR inh 35µM
O=c1[nH]c(=O)n(CCC2=CCCCC2)c(O)c1/C=N/Nc1cccc2ccccc12	Sm TGR inh 20µM, FMDV inh inconclusive (no result: LASV entry inh, MARV entry inh)
c1cc2ccc3ccc(CN4CCOCC4)c4ccc(c1)c2c34	HCV inh 10µM (no result: FMDV inh)
FC(F)(F)c1ccc(C2=Nc3ccccc3NC(c3cccs3)=N2)cc1	none (no result: RE007 growth inh, HCV inh)
COc1ccc(C[C@H]2COC(=O)[C@@H]2Cc2ccc(OC3OC(CO)C(O)C(O)C3O)c(OC)c2)cc1OC (some centres not stated)	HCV inh 7.1µM
CCOC(=O)c1c(C)n(C)c2cc(Br)c(C)cc12	HCV inh 8.9µM (no result: FMDV inh)
CCOC(=O)Cn1nnnc1CN(Cc1ccc(OC)cc1)Cc1cc2cc(CC)ccc2[nH]c1=O	LASV entry inh inconclusive, MARV entry inh inconclusive (no result: FMDV inh)
CCOC(=O)c1c(C)n(-c2ccccc2)c2ccc(OC(=O)c3ccccc3NC(=O)C(C)C)cc12	FMDV inh 32µM (no result: RE007 growth inh, MARV entry inh, HCV inh)
CN1CCCC(OC(=O)c2ccc(Cl)cc2)C1 (configuration not stated)	MARV entry inh inconclusive
COc1ccc(-c2oc3cc(OC)c(O)c(OC)c3c(=O)c2OC)cc1O	HCV inh 8.9µM (no result: LASV entry inh, MARV entry inh)
CCc1c(C(=O)Nc2ccc(S(=O)(=O)N3CCOCC3)cc2)csc1C	HCV inh 10µM
Cc1cnc(CNc2ccnc(-c3cccnc3)n2)cn1	none (no result: LASV entry inh, RE007 growth inh, Sm TGR inh, MARV entry inh, HCV inh)
CC1(CCc2ccc3c(c2)OCO3)NCCc2c1[nH]c1ccccc21 (configuration not stated)	HCV inh 11.2µM (no result: LASV entry inh, MARV entry inh)
CC(C)(C)c1csc(NC(=O)c2ccccc2O)n1	LASV entry inh inconclusive, MARV entry inh 11µM, FMDV inh inconclusive, HCV inh 22µM
Cc1ccc(NNS(=O)(=O)c2ccc(C)cc2)cc1	LASV entry inh inconclusive, RE007 growth inh 31.6µM, Sm TGR inh 7.94µM, MARV entry inh inconclusive
C[C@@H]1CN(Cc2ccc3c(c2)CN(C(=O)CN2CCOc4ccccc4C2)CCO3)C[C@H](C)O1	none (no result: LASV entry inh, RE007 growth inh, Sm TGR inh, MARV entry inh, HCV inh)
CCOc1cc(CNCCCN2CCOCC2)cc(Cl)c1OCC(=O)NC(C)(C)C	LASV entry inh inconclusive, MARV entry inh inconclusive, HCV inh 11µM
O=C(Nc1ccccc1N1CCOCC1)c1ccc([N+](=O)[O-])s1	MARV entry inh inconclusive, HCV inh 11µM (no result: Sm TGR inh)
O=[N+]([O-])/C(C(Cl)=C(Cl)Cl)=C(\Nc1ccc(F)cc1)n1cncn1	Sm TGR inh 8.9µM (no result: LASV entry inh, RE007 growth inh, MARV entry inh, FMDV inh, HCV inh)
O=C(Nc1ncc2c(n1)CC(c1ccco1)CC2=O)c1ccco1 (configuration not stated)	Sm TGR inh 20µM
O=C1[C@@H]2[C@H]3[C@H](O)[C@H](O)CC(=NOC[C@@H](O)COCc4ccco4)[C@@H]3CC[C@H]2C(=O)N1C1CCCCC1	none (no result: LASV entry inh, RE007 growth inh, Sm TGR inh, FMDV inh, HCV inh)
COc1cc(CNCCCN2CCOCC2)cc(Br)c1OCC(=O)N1CCCCC1	MARV entry inh inconclusive, HCV inh inconclusive
CCCn1c(CN(C)Cc2ccccc2)nc2c1c(=O)n(C)c(=O)n2C	LASV entry inh inconclusive, MARV entry inh inconclusive, FMDV inh 7.9µM, HCV inh 7.9µM
COc1ccc(NC(=O)CSc2nc(C3CC3)nc3ccccc23)cc1	LASV entry inh inconclusive, MARV entry inh inconclusive, HCV inh 11µM
C[C@H]1CCCC=CC2C[C@H](O)C[C@@H]2[C@H](O)C=CC(=O)O1 (some centres not stated)	none (no result: LASV entry inh, RE007 growth inh, Sm TGR inh, MARV entry inh, HCV inh)
Cc1ccc2cc(CN(Cc3ccc(F)cc3)Cc3nnnn3C3CCCC3)c(=O)[nH]c2c1	MARV entry inh 15µM! (no result: FMDV inh)
NC1=NN=C(c2ccc3c(c2)OCCO3)CS1	LASV entry inh 7.1µM, Sm TGR inh inconclusive, MARV entry inh 11µM, FMDV inh 11µM
O=C(NNC(=O)c1cccnc1SCc1cccc([N+](=O)[O-])c1)c1ccccn1	LASV entry inh inconclusive, MARV entry inh 3.2µM, HCV inh inconclusive
Cc1ccc(CNC(=O)CN2CCCN(Cc3ccc(F)cc3)S2(=O)=O)cc1	LASV entry inh 11µM (no result: RE007 growth inh, MARV entry inh, HCV inh)
COc1cc(C(NC(=O)C(F)(F)F)c2cc3ccccc3o2)cc(OC)c1OC (configuration not stated)	LASV entry inh inconclusive (no result: RE007 growth inh, Sm TGR inh, FMDV inh, HCV inh)
CCc1cc2c(NCc3ccco3)ncnc2s1	MARV entry inh inconclusive, FMDV inh inconclusive, HCV inh 16µM
CCCc1ccc(OCc2nc(-c3ccc(NC(=O)c4ccco4)cc3)no2)cc1	LASV entry inh 10µM, MARV entry inh inconclusive
CCOC(=O)c1c(C)[nH]c(C(=O)OCC(=O)Nc2sccc2C(N)=O)c1C	LASV entry inh inconclusive, MARV entry inh 2.2µM, FMDV inh 16µM, HCV inh 2.8µM
CCCc1ccc(OCc2nc(-c3ccc(NC(=O)c4cccs4)cc3)no2)cc1	MARV entry inh inconclusive
